Only some compounds are listed: those with a hit (about 2.4% of all), similar ones and a draw of the others.
D2 PAM-1: potentiates the human D2 dopamine receptor allosterically | DiscoveRx D2 beta-arrestin cells, luminescence, 90 min; 100% = 57 uM dopamine signal | potentiation, % (test concentration not listed) | P14416 | 0.23% of 360,000 active; in the data active = potentiation above about 50%; inconclusive = mostly about 30% to 49%
Target sequence (P14416 whole entry, looked up): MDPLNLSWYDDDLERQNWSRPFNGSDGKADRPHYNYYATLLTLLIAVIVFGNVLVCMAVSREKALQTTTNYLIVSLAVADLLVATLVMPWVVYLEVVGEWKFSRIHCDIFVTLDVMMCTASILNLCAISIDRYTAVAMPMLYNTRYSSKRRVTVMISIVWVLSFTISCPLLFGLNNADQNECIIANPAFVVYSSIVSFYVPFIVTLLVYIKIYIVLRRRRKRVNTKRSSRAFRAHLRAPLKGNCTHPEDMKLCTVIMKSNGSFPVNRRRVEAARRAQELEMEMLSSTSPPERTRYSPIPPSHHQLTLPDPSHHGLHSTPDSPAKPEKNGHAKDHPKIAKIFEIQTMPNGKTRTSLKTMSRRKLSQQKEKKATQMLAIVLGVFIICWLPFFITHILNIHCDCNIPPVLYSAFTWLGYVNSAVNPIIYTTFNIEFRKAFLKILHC
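PathHunter beta-arrestin assay in DiscoveRx D2 cells. Compounds were added with an EC20 of dopamine (50 nM final) for 90 min at 37 deg C. Luminescence was read 1 h after detection reagent, with 57 uM dopamine as the EC100 control.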
D2 ag-1: activates the human D2 dopamine receptor; HEK293 T-REx D2 cells, calcium flux agonist mode; activation, % at 2 µM; 0.53% of 340,000 active; AID 485358;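 active = activation over 3 SD above normal in the single-dose calcium agonist read, cut at about 30% in these data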
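Calcium-flux readout, 1 cycle/sec over 180 s following compound pin transfer, in inducible HEK293 Trex D2 cells (force-coupled); dopamine controls included. Positive calcium responses during this window marked compounds as potential agonists.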
D2 PAM-2: D2 dopamine receptor (human) potentiation; P14416; HEK293 T-REx D2, calcium flux, EC20 dopamine potentiation; potentiation, % at 10 µM; 0.34% of 340,000 active;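 active = potentiation over 3 SD above the plate norm, cut at about 30% in these data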
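Potentiation of an EC20 dopamine calcium response measured kinetically over 180 s, after a preceding 180 s compound-only read flagging agonists. Cells: inducible Hek293 Trex D2 line, 4000/well, cultured overnight at 30 C before dye loading.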
D2 antagonist: D2 dopamine receptor (human) antagonism; P14416; HEK293 TREx D2 cells, calcium flux, dopamine EC80; inhibition, % at 10 µM; 2% of 340,000 active; in the data active = inhibition above about 30%; inactive = below that, where a call was filed
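Antagonism is scored as inhibition of an EC80 dopamine-evoked calcium signal in a force-coupled, tetracycline-inducible HEK293 T-REx D2 line, with compound present 180 s before agonist.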
D2 ag-2: activates the human D2 dopamine receptor. P14416. 0.084% of 360,000 active. activation, % (concentration not given with the values). DiscoveRx PathHunter D2 beta-arrestin, luminescence, 90 min; 100% = 57 uM dopamine signal; in the data active = activation above about 40%; inconclusive = between about 15% and that limit
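DiscoveRx PathHunter D2 beta-arrestin cells (2,100/well) attached overnight, then compound-stimulated 90 min at 37 C in HBSS/10 mM HEPES/0.1% Tween-20 buffer; beta-galactosidase complementation read by luminescence after 1 h at ambient temperature. Dopamine 57 uM final (EC100) as control.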
Hits are given with their value; . = inactive; ? = inconclusive; / = not tested or not shown.

SMILES	D2 PAM-1	D2 ag-1	D2 PAM-2	D2 antagonist	D2 ag-2
O=C(Cc1cccs1)Nc1ccc(S(=O)(=O)N2CCCCC2)cc1	.	.	.	.	.
Cc1ccc(OCC(=O)Nc2cccc(C(=O)OCc3cc(=O)n4cc(C)sc4n3)c2)cc1	/	.	.	/	/
CN(Cc1ccc2c(c1)OCCO2)C(=O)CN1C(=O)NC2(CCCCC2)C1=O	.	.	.	.	.
O=C(CC(c1cccs1)N1Cc2ccccc2C1=O)Nc1cccc(F)c1 (centres undefined)	/	.	.	/	/
CC(=O)c1ccccc1OCCOc1ccccc1C(C)=O	.	.	.	.	.
Cc1ccc(NC(=O)COc2cccc3c2OC(C)(C)C3)c(O)c1	.	.	.	30.2	.
Nc1ccccc1SCc1ccccc1	.	.	.	30.7	.
COc1cc(NC(=O)Cn2c(=O)nc(-c3ccccc3F)c3cc(Cl)ccc32)cc(OC)c1	/	.	.	/	/
O=C(c1ccc(Br)cc1)c1coc2ccc(O)cc12	.	/	/	/	.
CCCc1nc2ccccc2n2c(-c3ccc(C)cc3)c3c(=O)n(C)c(=O)n(C)c3c12	/	.	.	/	/
O=C(CN1CCN(Cc2ccccc2)CC1)Nc1cccc(C(F)(F)F)c1	.	.	.	39.2	.
Cc1ccc(OCC(O)Cn2c3ccccc3c3ccccc32)cc1 (centres undefined)	.	.	.	.	.
O=C(CN1C(=O)COc2ccc(S(=O)(=O)N3CCCCCC3)cc21)Nc1cccc(Cl)c1	/	/	.	/	/
O=C(Cc1ccccc1)N[C@@H](Cc1ccc(O)cc1)C(=O)O	/	.	.	36	/
O=C(O)c1ccc(NS(=O)(=O)c2ccc(N3C(=O)CCC3=O)cc2)cc1	.	.	.	39	.
N/C(=N\OC(=O)c1ccco1)c1ccc(Br)cc1	52	.	.	.	.
CCCC(=O)Nc1nnc(SCc2cc(=O)c3cc(C)ccc3[nH]2)s1	/	.	.	/	/
O=C(NC1CCN(Cc2ccccc2)CC1)c1cccc(S(=O)(=O)Nc2ccc(F)cc2)c1	.	.	.	45.3	.
NC(=O)CC(NC(=O)Cc1cccc2ccccc12)c1ccc(NC2CCN(Cc3ccccc3)CC2)c([N+](=O)[O-])c1 (centres undefined)	.	.	.	32.1	.
Cc1ccc(OCC(=O)c2c(N)n(C)c(=O)n(C)c2=O)c([N+](=O)[O-])n1	.	.	.	33	.
CC(C)(C)NC(=O)NC(=O)COC(=O)CCCc1c[nH]c2ccccc12	.	.	.	70	.
COc1ccccc1C(=O)Nc1cc(Cl)ccc1O	.	.	.	.	.
Cc1cc(C)c(NC(=O)CCN2C(=O)c3ccccc3Sc3ncccc32)c(C)c1	/	.	.	/	/
N#CCCn1cc(/C=N/N=C2\NC(=O)C(CC(=O)O)S2)c(-c2ccc(F)cc2)n1 (centres undefined)	.	.	.	35.1	.
O=C(c1ccccc1)N1CCC(CC2CC(c3cccc(Br)c3)=NO2)(C(=O)NCC2CCCCC2)CC1 (centres undefined)	.	.	.	31	.
SMILES	D2 PAM-1	D2 ag-1	D2 PAM-2	D2 antagonist	D2 ag-2
CCCCCCC(O)(c1ccc(OC)cc1)C(CN1CCOCC1)c1ccccc1 (centres undefined)	.	.	.	31	.
O=C(O)c1cc(N/N=C/c2ccc(N3CCOCC3)s2)ccc1Cl	.	.	.	.	.
COC(=O)C1=C(C(=O)OC)N2C=CC=CC2(C)C(C(=O)OC)=C1C(=O)OC (centres undefined)	.	.	.	32.3	.
COc1ccccc1CNCC(=O)Nc1cc(S(=O)(=O)N2CCCCC2)ccc1C	.	/	/	/	?
COc1cc(OC)c(C(=O)NC23CC4CC(CC(C4)C2)C3)cc1OC	65	.	.	.	.
Nc1ccccc1C(=O)NCc1ccc(Cl)cc1	.	.	.	30.4	.
S=c1[nH]nc(C2CCCCC2)n1/N=C/c1ccc(Cl)cc1	.	.	.	.	.
COCC(=O)NC1CC2CCCC(C1)N2Cc1ccccc1 (centres undefined)	.	.	.	42.2	.
Cc1ccc2c(c1)N(CC(=O)N1CCCC1)C(=O)CO2	.	.	.	.	.
CC1(C)CC(=O)C2=C(C1)N1C(=C(C#N)C2c2ccc(Cl)cc2)N=C(N)c2ccccc21 (centres undefined)	.	.	.	.	.
C/C(=N\NC(=O)c1cc2ccccc2cc1O)c1ccc2c(c1)OCO2	.	.	.	33.3	.
CCn1cc(CN2CCC(C(=O)Nc3ccc(Oc4cccnc4)cc3)CC2)c(C)n1	.	.	.	.	.
Cc1ccc(NC(=O)c2c(C)oc3ccc(O)c(CN4CCCCCC4)c23)cc1	/	.	.	/	/
Cc1ccccc1-c1noc(-c2cccnc2N2CCN(c3ccccc3)CC2)n1	/	.	.	/	/
O=C1C2CCCN2C(c2ccccc2)N1c1nccs1 (centres undefined)	.	.	.	67	.
CCOc1ccc(N=C2C(=O)Nc3ccc(C)c(Br)c32)cc1	.	.	.	42.4	.
CCC(C)NC(=O)c1ccc(NC(=O)C2=C(C)OCCS2)cc1 (centres undefined)	.	.	.	44	.
CN(Cc1ccccc1)c1ccc2cc(S(=O)(=O)N3CCCCC3)ccc2n1	/	/	.	/	/
COc1ccc(C(=O)Oc2c(Sc3ccc(Cl)cc3)c(C)nn2C(C)(C)C)cc1OC	/	.	.	/	/
Cc1ccccc1OCC(=O)Nc1ccc(-c2nc3cc(Cl)cc(Cl)c3o2)cc1	/	.	/	/	/
O=C(c1cccc(F)c1F)N1CCCc2ccccc21	.	.	.	.	.
O=C1CSC(=Nc2cccc([N+](=O)[O-])c2)N1	.	.	.	42.8	.
CC(C)c1nc(SCC(=O)Nc2nccs2)c2ccccc2n1	.	.	.	.	.
CCOc1cc(C(=O)Nc2ccc3c(c2)OCO3)ccc1OCCOc1ccccc1Cl	.	.	.	32	.
O=C(NC1CCCC1)c1cccc2c1C(=O)c1ccc(N3CCCCC3)cc1S2(=O)=O	.	.	36.6	.	.
O=C1c2ccccc2NC(c2ccco2)N1NS(=O)(=O)c1ccccc1 (centres undefined)	.	.	.	33	.
C[N+](C)(C)CC/C=C1/c2ccccc2CSc2ccccc21	.	.	.	.	.

From PubChem
